Assay [1] concerns the target Cellular tumor antigen p53 (Homo sapiens) (UniProt P04637). As to the kind of experiment: Primary qHTS for small molecule compounds that upregulate eGFP-tagged delta133p53alpha (in N-terminal) cells. (AID 2060322).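 For activation: series mostly up to about 56 µM; 0% = DMSO vehicle and 100% = reference activator.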 Note: nearly all actives have a fitted effect of over 75% in size. Note: potency is the fitted concentration of half-maximal effect. Particulars: NCI-H358 eGFP-delta133p53alpha fluorescence, 24 h; activation: active compounds read high. In outline: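 NCI-H358 cells pre-induced 24 h with 10 ng/ml doxycycline to express N-terminal eGFP-delta133p53alpha, then dosed 24 h at 37C without doxycycline; fixed, Hoechst-stained, GFP intensity by laser scanning cytometry, normalized to DMSO (0%) and 57.5 uM 5-azacytidine (100%).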
(In qHTS, concentration-response curves come from the screen itself.)

Assay [2] has as its target Aldehyde dehydrogenase, mitochondrial (Homo sapiens) (UniProt P05091). As to the kind of experiment: qHTS for Inhibitors of the Aldehyde Dehydrogenase Family (ALDH2) Confirmatory screens (AID 2061303; active = well fitted inhibition curve with a large enough effect; title and protocol of this record describe different tests; note: nearly all actives have a fitted effect of over 45% in size; note: potency is the fitted concentration of half-maximal effect).
The nature of assay [3]: qHTS for Inhibitors of the Aldehyde Dehydrogenase Family (ALDH1A2, ALDH1A3, ALDH2, ALDH3A1) (AID 2061307). For Potency: test system not described further here; potency is the fitted concentration of half-maximal effect. Note: nearly all actives have a fitted effect of over 50% in size.
Assay [4] has as its target Aldehyde dehydrogenase, mitochondrial (Homo sapiens) (UniProt P05091). Description: qHTS for Inhibitors of the Aldehyde Dehydrogenase Family (ALDH2) Primary screen (AID 2061308). Note: nearly all actives have a fitted effect of over 55% in size. Note: potency is the fitted concentration of half-maximal effect.
The target in assay [5] is Retinaldehyde dehydrogenase 3 (Homo sapiens) (UniProt P47895). Description: qHTS for Inhibitors of the Aldehyde Dehydrogenase Family (ALDH1A3) Primary screen (AID 2061315).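 Note: plate controls were DMSO vehicle for no effect and reference inhibitor for full effect.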
The target in assay [6] is Retinal dehydrogenase 2 (Homo sapiens) (UniProt O94788). Description: qHTS for Inhibitors of the Aldehyde Dehydrogenase Family (ALDH1A2) Confirmation screens (AID 2061314). Note: nearly all actives have a fitted effect of over 65% in size.
Assay [7] has as its target Aldehyde dehydrogenase 1A1 (Homo sapiens) (UniProt P00352). As to the kind of experiment: qHTS for Inhibitors of the Aldehyde Dehydrogenase Family (ALDH1A1) Confirmatory screens (AID 2061316). Note: nearly all actives have a fitted effect of over 65% in size. Note: potency is the fitted concentration of half-maximal effect.
Assay [8] has as its target Retinaldehyde dehydrogenase 3 (Homo sapiens) (UniProt P47895). As to the kind of experiment: qHTS for Inhibitors of the Aldehyde Dehydrogenase Family (ALDH1A3) Validation screen (AID 2061312). Note: % is set by controls: 0 for no effect and ±100 for the full control effect; nearly all actives have a fitted effect of over 45% in size.
For assay [9] the target is unchanged. As to the kind of experiment: qHTS for Inhibitors of the Aldehyde Dehydrogenase Family (ALDH1A3) Confirmatory screens (AID 2061311). Note: % is set by controls: 0 for no effect and ±100 for the full control effect; nearly all actives have a fitted effect of over 60% in size.
The nature of assay [10]: BET inhibitor-based combinations targeting novel dependencies in MECOM-rearranged (r) AML: SET-2 cell line (AID 2202231).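 For viability: plate controls were DMSO treated cells for no effect and wells without cells for full effect.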 Note: nearly all actives have a fitted effect of over 35% in size. Note: potency is the fitted concentration of half-maximal effect. To be noted: SET-2 AML cells viability, CellTiter-Glo luminescence, 48 h; viability: active compounds read low, concentration not given here. The essentials: (§1)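 500 cells/well; 11-pt dose curve; 48 h, standard incubator; CellTiter-Glo luminescence after 15 min RT; DMSO/empty-well normalization; AUC plus Z-AUC (mean-centered within each line).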
A general note: ATP-based viability assays read luminescence as a measure of living cells.

Assay [11] can be described thus: BET inhibitor-based combinations targeting novel dependencies in MECOM-rearranged (r) AML: OCI-AML3 cell line (AID 2202232). Note: nearly all actives have a fitted effect of over 35% in size. Note: potency is the fitted concentration of half-maximal effect. Particulars: Potency: OCI-AML3 viability. The essentials:
as §1

Assay [12] can be described thus: BET inhibitor-based combinations targeting novel dependencies in MECOM-rearranged (r) AML: MV-4-11 cell line (AID 2202233). Note: nearly all actives have a fitted effect of over 45% in size. Note: potency is the fitted concentration of half-maximal effect. In outline:
(§2)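 Cells were plated at 500 per well and exposed to each drug across an 11-point dose range for 48 hr at standard incubator conditions. Viability was read by CellTiter-Glo luminescence, and activity was expressed as AUC and per-cell-line Z-transformed AUC.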

The nature of assay [13]: BET inhibitor-based combinations targeting novel dependencies in MECOM-rearranged (r) AML: HNT-34 cell line (AID 2202234). Note: nearly all actives have a fitted effect of over 35% in size. Note: potency is the fitted concentration of half-maximal effect. The essentials:
as §2

Assay [14] is described as follows: BET inhibitor-based combinations targeting novel dependencies in MECOM-rearranged (r) AML: UCSD-AML1 cell line (AID 2202235). Note: nearly all actives have a fitted effect of over 40% in size. Note: potency is the fitted concentration of half-maximal effect. In outline:
as §2

The nature of assay [15]: BET inhibitor-based combinations targeting novel dependencies in MECOM-rearranged (r) AML: AML-191 cell line (AID 2202236; note: nearly all actives have a fitted effect of over 35% in size; note: potency is the fitted concentration of half-maximal effect). In outline:
as §1

A short description of assay [16]: BET inhibitor-based combinations targeting novel dependencies in MECOM-rearranged (r) AML: AML-194 cell line (AID 2202237; note: nearly all actives have a fitted effect of over 40% in size; note: potency is the fitted concentration of half-maximal effect). In outline: as §1

Several values for one entry are separate records, joined by “and”; a condition that tells them apart may be missing. Equal entries are not always repeated. Records with an inconclusive call do not appear. A number with no mark means an inactive call. Activity calls are given as the source filed them. Unless noted, calls come from the whole dose curve; as a rule, active = well fitted curve in the direction sought with a large enough effect; inconclusive = small, poorly fitted or top-dose-only effect, or another doubt; inactive = no such curve, though single readings can be large; an effect the other way counts as inactive or inconclusive.

Chain of Cellular tumor antigen p53 (Homo sapiens) (P04637 whole entry, looked up): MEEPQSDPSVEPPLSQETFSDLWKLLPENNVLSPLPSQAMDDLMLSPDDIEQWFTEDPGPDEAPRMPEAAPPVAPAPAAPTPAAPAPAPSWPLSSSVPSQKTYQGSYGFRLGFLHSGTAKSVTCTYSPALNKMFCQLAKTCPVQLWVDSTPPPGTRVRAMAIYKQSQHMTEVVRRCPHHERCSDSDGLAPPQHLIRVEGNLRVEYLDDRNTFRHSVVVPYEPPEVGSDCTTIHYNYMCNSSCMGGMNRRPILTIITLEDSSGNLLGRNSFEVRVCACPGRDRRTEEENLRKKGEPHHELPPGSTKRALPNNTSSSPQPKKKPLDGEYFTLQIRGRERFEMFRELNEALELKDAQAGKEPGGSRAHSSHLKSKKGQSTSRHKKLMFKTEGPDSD

`NC1(c2ccc(NC(=O)c3ccnc(-c4cc(C(=O)O)ccn4)c3)cc2)CC1`: in assay [1], the activation is 15.7%. For the same compound, the Potency result in assay [2], in [3], in assay [4] and in assay [5] was “inactive” each time.
Consider `COc1cc(/C=C/C(=O)O[C@H]2[C@H](OC(=O)/C=C/c3cc(OC)c(O)c(OC)c3)O[C@H](CO[C@@H]3O[C@H](CO)[C@@H](O)[C@H](O)[C@H]3O)[C@@H](O)[C@@H]2O)ccc1O`, for which, in assay [1], the activation was -3.57%. For the same compound, the Potency entry in [2], in assay [3], in assay [4], in assay [6] and in assay [7] was “inactive” in each case.
Regarding `COc1ccc(NC(=O)c2ccc(-c3ccc(C(=N)N)cc3C)cc2)cc1N1CCN(C)CC1`, the activation in [1] is 8.11%. Further, the Potency result in assay [2], in [3] and in assay [4] was “inactive” throughout. Also, the Potency in assay [7] is 12.7 µM (active).
Consider `COc1cc(/C=C/C(=O)OC[C@H]2O[C@@H](OC3OC=C(C(=O)O)C4C(O)CC(C)(O)C34)[C@H](O)[C@@H](O)[C@@H]2O)cc(OC)c1O` (stereo partly drawn), for which the activation in assay [1] is -12.2%. Also, the Potency entry in assay [2], in assay [3], in assay [4] and in [6] was “inactive” throughout.
On to `C=C1CC23CC1CCC2C12OC(=O)C(C)(CCC1O)C2C3C(=O)O` (stereo not drawn), for which the activation in assay [1] was 21.4%. Moreover, the Potency entry in assay [2], in assay [3], in assay [4] and in assay [6] was “inactive” in each case.
On to `S=C(c1ccc(-c2ccc(Cl)c(Cl)c2)o1)N1CCCCC1`, for which the activation in assay [1] is -7.64%. The Potency in assay [2] was 2.83 µM (active); in assay [3] it was 12.7 µM (active); in assay [4] it was 22.4 µM (active); in assay [7], 5.04 µM (active). Also, the Potency result in [8] and in assay [5] was “inactive” each time.
With `OC[C@@]1(O)CO[C@@H](OC[C@H]2O[C@@H](Oc3ccccc3)[C@H](O)[C@@H](O)[C@@H]2O)[C@@H]1O`, the activation in assay [1] is -3.82%. The Potency result in assay [2], in assay [3], in assay [4], in [6] and in [7] was “inactive” each time.
On to `O=C(CCCCCCNC(=O)c1cnc(N(c2ccccc2)c2ccccc2)nc1)NO`, for which the activation in [1] was 7.34%. The Potency entry in assay [2], in [3], in [4], in assay [9] and in assay [7] was “inactive” in each case. Further, the Potency in assay [10] was 6.61 µM (active); in assay [11], 5.9 µM (active); in assay [12] it was 2.35 µM (active); in assay [13], 7.42 µM (active); in assay [14] it was 7.42 µM (active); in [15] it was 7.42 µM (active). Besides, the Potency in [16] is 9.34 µM (active).
One may read the viability as a read-out of living cells in per cent, often relative to untreated cells. Regarding `CN(C)c1cccc(-c2c3c(=O)n(-c4ccccc4Cl)[nH]c3cc(=O)n2C)c1`, the activation in assay [1] was 5.36% and -13.4%. The Potency result in [2], in [3], in assay [4], in [6], in assay [11] and in assay [12] was “inactive” in each case. The Potency result in assay [13], in [14], in assay [15] and in assay [16] was “inactive” throughout. Also, the viability in [10] was 110%.
Regarding `CC1(C)CC(=O)c2c(C(F)(F)F)nn(-c3ccc(C(N)=O)c(NC4CCC(OC(=O)CN)CC4)c3)c2C1` (stereo not drawn), the activation in assay [1] is 38.8% and -1.67%. For the same compound, the Potency result in [2], in assay [3], in [4], in assay [5] and in [7] was “inactive” throughout. The Potency in assay [11] was 0.209 µM (active); in [12], 0.059 µM (active); in assay [13] it was 0.209 µM (active); in assay [14], 0.186 µM (active).
For the compound `C=C(C)C(=O)O[C@H]1[C@H]2C(=C)C(=O)O[C@@H]2/C=C(\CO)CC/C=C(/C=O)[C@@H]1O`, the activation in assay [1] was -6.11%. Further, the Potency entry in assay [2], in assay [3], in assay [4] and in assay [6] was “inactive” each time.
Regarding `CSC(=O)OCC1=C[C@@H]2OC(=O)C3=CO[C@@H](O[C@@H]4O[C@H](CO)[C@@H](O)[C@H](O)[C@H]4O)[C@H]1[C@@H]32`, the activation in [1] is -22.1%. Besides, the Potency entry in assay [2], in assay [3], in assay [4], in [6] and in assay [7] was “inactive” throughout.
Consider `Cc1ccc(-c2c(C(=O)CCl)n(CCCO)c3ncnc(N)c23)cc1`, for which, in assay [1], the Potency was 12 µM (active). Also, the Potency entry in assay [2], in [3], in [4], in assay [5] and in assay [7] was “inactive” in each case.
Turning to `Cc1nc2c(C#N)c[nH]n2c(=O)c1C(C)C`, the activation in [1] is 23.5%. In addition, the Potency result in [2], in assay [3], in assay [4], in assay [6], in [5] and in assay [7] was “inactive” in each case.
Consider `CCC[C@H](N[C@@H](C)C(=O)N1[C@H](C(=O)O)C[C@@H]2CCCC[C@@H]21)C(=O)O`, for which the activation in assay [1] is -7.64%. Further, the Potency entry in assay [2], in assay [3], in [4], in [6], in [5] and in [7] was “inactive” in each case.
Take `C/C=C1\[C@H](O[C@@H]2O[C@H](CO)[C@@H](O)[C@H](O)[C@H]2O)OC=C(C(=O)OC)[C@H]1CC(=O)OC[C@H]1O[C@@H](OCCc2ccc(O)cc2)[C@H](O)[C@@H](O)[C@@H]1O`: the activation in [1] was -1.53%. Moreover, the Potency result in assay [2], in assay [3], in assay [4] and in assay [6] was “inactive” throughout.
Take `CC1CCC23COC(=O)C2=CC(O)CC3C1(C)CCC1=CC(O)OC1=O` (stereo not drawn): the activation in assay [1] is -3.82%. For the same compound, the Potency entry in assay [2], in [3], in [4], in assay [6] and in assay [5] was “inactive” in each case.
As for `O=C(OCC1=C[C@@H](O)[C@@H]2C=CO[C@@H](O[C@@H]3O[C@H](CO)[C@@H](O)[C@H](O)[C@H]3O)[C@H]12)c1ccc(O)cc1`, the activation in assay [1] was 3.57%. The Potency entry in assay [2], in assay [3], in [4], in [6] and in assay [5] was “inactive” each time.
`COc1cc(C(O)C2COC(c3ccc(OC4OC(CO)C(O)C(O)C4O)c(OC)c3)C2CO)ccc1O` (stereo not drawn): in [1], the activation is -10.7%. Moreover, the Potency entry in [2], in assay [3], in [4] and in assay [7] was “inactive” each time.
Consider `NCCCCN(Cc1nc2ccccc2[nH]1)[C@H]1CCCc2cccnc21`, for which, in assay [1], the activation is 1.43%. Further, the Potency result in assay [2], in assay [3], in [4], in assay [8], in assay [6] and in assay [5] was “inactive” in each case. Also, the Potency entry in assay [7] is “inactive”.
On to `COc1cc2nc(N3CCCC3)nc(NCCCCCN3CCCC3)c2cc1OC`, for which the Potency in assay [1] is 30.6 µM (active). For the same compound, the Potency entry in assay [2], in assay [3], in assay [4], in assay [8], in assay [6] and in [5] was “inactive” throughout.
`CC(=O)OCC(=O)[C@@]1(O)[C@H](C)C[C@H]2[C@@H]3C=C(C)C4=Cc5c(cnn5-c5ccccc5)C[C@]4(C)[C@@H]3[C@@H](O)C[C@@]21C`: in [1], the activation was 2.08%. In addition, the Potency result in assay [2], in assay [3], in [4], in assay [6], in [5] and in assay [7] was “inactive” in each case. The Potency entry in assay [11], in [13] and in assay [14] was “inactive” in each case. Besides, in [10], the viability was 96.5%.
With `CC[C@H](CO)Nc1nc(NCc2ccc(-c3ccccn3)cc2)c2ncn(C(C)C)c2n1`, the Potency in assay [1] is 0.536 µM (active). Further, the Potency entry in assay [2], in assay [3], in assay [5] and in assay [7] was “inactive” throughout.

Values taken from PubChem BioAssay (NCATS).
